Source: PubChem (National Center for Advancing Translational Sciences (NCATS))
TGFb inhibitor: blocks TGF-b signaling | HepG2 CAGA-GFP TGF-b/SMAD3 reporter, GFP fluorescence, 18 h; TGF-beta stimulated, 500 pg/mL final | Potency, µM (highest dose often 46.1 µM), without a hit: at the top dose activity, negative = inhibition, hits mostly inhibitors | 1.2% of 410,000 active; further: potency means the concentration at half of the fitted maximal effect; on the % scale 0 is the no-effect control and ±100 the full control effect; nearly all actives have a fitted effect of over 65% in size
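Per well, imaged GFP fluorescence of HEPG2 CAGA-GFP cells gives the signal; cells get compound, then TGF-beta (500 pg/mL final), 18 h at 37 degrees C; %Activity versus -TGF-beta and +DMSO controls.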
DT40 TDP1 CPT: growth inhibition of DT40 Tdp1-/-;hTDP1 cells with camptothecin (screen for TDP1 inhibitors). 12% of 420,000 active. Potency, µM (titrated, usually from 46.2 µM), inactives show at the highest dose activity change, negative = growth inhibition, most hits filed as inhibitors. AID 686979. chicken DT40 Tdp1-/-;hTDP1 cells + 20 nM CPT, ATP luminescence, 48 h; further: potency means the concentration at half of the fitted maximal effect; on the % scale 0 is the no-effect control and ±100 the full control effect; nearly all actives have a fitted effect of over 55% in size
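Cell growth measured by CellTiter-Glo luminescence after a minimum 48 h, 37 C compound exposure with 20 nM CPT in Tdp1-knockout DT40 cells stably expressing hTDP1, seeded 400/well; qHTS titration format.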
IL-1B inflam inh: inflammasome signaling inhibition, IL-1 beta readout; THP-1 LPS/ATP IL-1B secretion, AlphaLISA, 16 h; active compounds read low; activity change, % at 57.5 µM; 4.7% of 360,000 active; in the data active means activity change below about -50%; inconclusive means mostly about -30% to -49%; further: on the % scale 0 is the no-effect control and ±100 the full control effect
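Secreted IL-1B measured by AlphaLISA bead assay after 16 h compound exposure of THP-1 cells; compounds (final up to 57.5 uM) added 1 h before LPS (250 ng/mL) and ATP (1.25 mM) stimulation; lower signal means less secretion.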
TDP1 cell noCPT: qHTS for Inhibitors of human tyrosyl-DNA phosphodiesterase 1 (TDP1): qHTS in cells in absence of CPT; DT40 Tdp1-/- hTDP1 cells, no CPT, ATP luminescence, 48 h; Potency, µM (titrated, usually from 46.2 µM), without a hit: top-dose activity change, negative = growth inhibition, usual class: inhibitors; 15% of 420,000 active; further: potency means the concentration at half of the fitted maximal effect; on the % scale 0 is the no-effect control and ±100 the full control effect; nearly all actives have a fitted effect of over 55% in size
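A cellular qHTS used chicken DT40 cells lacking endogenous Tdp1 but carrying stably transfected human TDP1. Compounds were applied without camptothecin, and cell growth kinetics were judged by ATP-dependent luminescence after ≥48 hr.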
HepG2 viability: HepG2 cytotoxicity, counter-screen for TGF-b inhibitors; HepG2 CAGA-GFP viability, ATP luminescence, 18 h; Potency, µM (doses to about 46.1 µM), for inactives: top-dose activity change, negative = cytotoxicity, most hits filed as cytotoxic; 0.76% of 410,000 active; further: potency means the concentration at half of the fitted maximal effect
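CellTiter-Glo luminescence gave cytotoxicity after 18 hours at 37 degrees C. The cells were HepG2 CAGA-GFP in 1% FBS DMEM, stimulated with 500 pg/mL TGF-beta after compound addition. %Activity was normalised to no-cell wells (complete cell-killing) and DMSO (no toxicity), and curves were fitted and classified.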
TDP1 inh: inhibitors of human tyrosyl-DNA phosphodiesterase TDP1; Q9NUW8; 0.28% of 350,000 active; Potency, µM (top dose mostly 130 µM), inactives show at the top dose activity change, negative = inhibition, hits mostly inhibitors; recombinant TDP1, AlphaScreen DNA substrate cleavage; AID 485290; further: potency means the concentration at half of the fitted maximal effect; on the % scale 0 is the no-effect control and ±100 the full control effect; nearly all actives have a fitted effect of over 40% in size
Target sequence (Q9NUW8 whole entry, looked up): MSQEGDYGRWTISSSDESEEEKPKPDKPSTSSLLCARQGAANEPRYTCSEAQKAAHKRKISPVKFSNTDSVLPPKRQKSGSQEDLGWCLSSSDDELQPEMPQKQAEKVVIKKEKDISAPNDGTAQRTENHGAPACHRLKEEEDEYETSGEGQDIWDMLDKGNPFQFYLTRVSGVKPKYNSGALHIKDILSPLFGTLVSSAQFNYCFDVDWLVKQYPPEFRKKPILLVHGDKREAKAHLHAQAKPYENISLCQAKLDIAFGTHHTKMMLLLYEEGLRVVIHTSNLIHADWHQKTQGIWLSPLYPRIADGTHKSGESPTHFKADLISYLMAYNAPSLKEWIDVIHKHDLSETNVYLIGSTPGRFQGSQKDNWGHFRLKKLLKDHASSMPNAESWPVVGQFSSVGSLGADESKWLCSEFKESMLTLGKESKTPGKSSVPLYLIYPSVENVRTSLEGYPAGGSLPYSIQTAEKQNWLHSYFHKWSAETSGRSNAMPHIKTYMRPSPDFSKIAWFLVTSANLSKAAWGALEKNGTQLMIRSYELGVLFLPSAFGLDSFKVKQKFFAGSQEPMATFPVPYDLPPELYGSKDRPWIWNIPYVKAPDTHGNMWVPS
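Recombinant human Tdp1 (E. coli-expressed, 1 nM final) preincubated with compounds 15 min at room temperature, then 5'-biotin/3'-phosphotyrosine-FITC DNA substrate (15 nM final) added for 5 min. AlphaScreen beads (10 ug/ml final) added 10 min; cleavage lowers signal.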
Active calls of the source: *; i = inactive; u = inconclusive; x = no result given; [ ] = remark or other dose. This is a sample that favours compounds with a hit; in the whole collection about 19% have one here. Unless noted, the call rests on the fitted dose curve; in most records, active means well fitted curve in the direction sought with a large enough effect; inconclusive means small, poorly fitted or top-dose-only effect, or another doubt; inactive means no such curve, though single readings can be large; an effect the other way counts as inactive or inconclusive.

SMILES	TGFb inhibitor	DT40 TDP1 CPT	IL-1B inflam inh	TDP1 cell noCPT	HepG2 viability	TDP1 inh
COc1ccc(C(=O)N2CCNC(=O)C2CC(=O)Nc2cc(Cl)ccc2OC)cc1 (configuration not stated)	4%	-2%	-15	-4%	9%	6%
CCOc1ccc(NC(=O)c2cc(Cl)nc3ccccc23)cc1	3%	u	32	15µM*	4%	2%
O=C(O)c1ccc(NC(=O)c2cccc(N3C(=O)C4C5CCC(C5)C4C3=O)c2)cc1 (configuration not stated)	0%	4%	14	-2%	32%	0%
COc1ccc(-c2cc(C(=O)N3CCCC3)c3ccccc3n2)cc1	7%	3%	0	6%	-7%	1%
Cc1c(F)cccc1NS(=O)(=O)c1cccs1	-18%	8%	x	-5%	-18%	3%
COc1ccc(-c2[nH]ncc2CN2CCN(Cc3cccs3)CC2)cc1F	-16%	u	-16	u	-27%	-1%
O=C(O)/C=C/C(=O)Nc1ccccc1-c1ccccc1	-3%	8.2µM*	-15	10µM*	-11%	-2%
O=C(O)C(CCc1ccccc1)N1C(=O)c2ccccc2C1=O (configuration not stated)	-12%	-5%	17	-13%	3%	x
CCOC(=O)c1cc2c(=O)n3ccccc3nc2n(CCCOC)c1=NC(=O)c1cc2ccccc2o1	0%	23µM*	x	18µM*	3%	9%
Cc1ccc(NC(=O)c2cnc(N3CCCCC3)c3ccccc23)c(C)c1	54%	u	x	-23%	-3%	5%
CCOc1ccccc1C(=O)NCCN1CCC(n2c(=O)[nH]c3ccccc32)CC1	x	23µM*	-25	29µM*	x	x
CCOc1ccc(N2C(=O)N(Cc3ccc(C)cc3C)c3ccccc3S2(=O)=O)cc1	0%	u	x	16µM*	-10%	3%
O=C(CN1CCN(C(C(=O)Nc2ccc(Cl)cc2C(F)(F)F)c2ccccc2)CC1)NC1CC1 (configuration not stated)	-6%	u	u	u	0%	0%
CC(C)=C1SC(N2CCN(c3cccc(Cl)c3)CC2)=NC1=O	u	u	-59*	u	-8%	4%
CC(=O)c1ccc(OC2C=CC(c3ccc(Cl)cc3)OC2CO)cc1 (configuration not stated)	x	x	x	x	x	2%[21 µM]
CCOC(=O)[C@]12CCC=C1N(Cc1cccc3ccccc13)C(=O)[C@H](CC(=O)N1CCN(C(=O)c3ccco3)CC1)C2	x	18µM*	u	u	x	x
COc1ccccc1CNCc1cc(Br)ccc1OC	u	u	u	16µM*	-23%	-4%
COc1ccc(CCn2c(C(C)C)nc3oc4ccccc4c(=O)c3c2=O)cc1	-11%	u	-8	29µM*	-10%	0%
CC(C)c1c(C(=O)N/N=C/c2ccccc2OCc2c(F)cccc2Cl)nnn1-c1nonc1N	-23%	5.8µM*	69	2.3µM*	9%	3%
COC(=O)c1c(-c2ccc(Br)cc2)csc1NC(=O)Cc1ccc(OC)c(OC)c1	u	u	-6	10µM*	-12%	-2%
Cc1ccc(OCCNCc2ccccc2)c(C)c1	17%	u	-7	u	-25%	0%
CCc1cccc(C)c1NS(=O)(=O)Cc1ccccc1	-8%	u	8	u	-1%	x
CCN(Cc1ccccc1)Cc1ccc(OCc2ccccc2)c(OC)c1	-23%	-22%	11	u	-36%	x
O=C(Nc1ccccc1C(F)(F)F)C1(S(=O)(=O)c2ccc(Cl)cc2)CC1	-6%	10%	x	-2%	-5%	-1%
O=C(NC(=S)Nc1ccccc1N1CCCCC1)c1cccs1	u	16µM*	11	21µM*	-25%	6%
SMILES	TGFb inhibitor	DT40 TDP1 CPT	IL-1B inflam inh	TDP1 cell noCPT	HepG2 viability	TDP1 inh
CCOC(=O)c1ccc2ncc3c(-c4ccccc4)nn(-c4ccc(F)c(Cl)c4)c3c2c1	8%	-12%	x	-1%	-31%	2%
Cc1ccc(O)c(NC(=S)NC(=O)c2ccc(-c3ccc(Cl)cc3)o2)c1	u	23µM*	-5	26µM*	-115%	x
COc1ccc(S(=O)(=O)N2CCCCCC2)cc1NC(=O)Cc1cc(OC)c(OC)c(OC)c1	0%	-4%	0	u	-23%	3%
NC(N)=N/N=C/c1ccc(OCc2ccc(Cl)cc2)cc1	u	21µM*	-94*	u	10µM*	7%
COc1ccc(S(=O)(=O)Nc2ccc3c(c2)CCCN3S(=O)(=O)c2ccc(C)cc2)cc1F	u	u	x	21µM*	1%	4%
CCOC(=O)C1CCN(C(=O)CCNC(=O)c2ccccc2OC)CC1	27%	-1%	-2	-19%	0%	x
COC(=O)c1cccc(NC(=O)CSc2nnc(-c3ccco3)o2)c1	-6%	-1%	12	2%	-37%	-9%
Cc1ccc(S(=O)(=O)NCc2ccccc2)cc1C(=O)N1CCCCC1	-6%	-6%	3	2%	-53%	-2%
N[C@@]1(C(=O)O)CO[C@H]2[C@H](C(=O)O)[C@H]21	x	x	x	x	x	1%
Clc1cccc(CSc2nnc(-c3ccccn3)n2Cc2ccco2)c1	-22%	16µM*	-19	16µM*	-25%	-2%
O=C(NCC(c1cccnc1)N1CCN(c2ccccc2F)CC1)c1ccccc1 (configuration not stated)	-1%	u	12	u	-15%	2%
COc1ccc(C2(C)NC(=O)N(CC(=O)N(c3ccccc3)C3CCS(=O)(=O)C3)C2=O)cc1 (configuration not stated)	8%	1%	19	-8%	1%	0%
COc1ccc2nc3oc(C(=O)N(C)c4ccc(Cl)cc4)cc3cc2c1	u	-22%	x	u	-32%	2%
COc1ccc(-n2cc(-c3ccccc3)nc2SCC(=O)Nc2ccccc2C)cc1	-8%	u	x	u	3%	5%
CCCCC(=O)N(C)c1c(CC)nc2c(OCCC3CCCCC3)cccn12	u	u	-68*	16µM*	-92%	x
CCN1CCN(c2cc(C)c3cc(NC(=O)c4cccc(C(F)(F)F)c4)ccc3n2)CC1	1%	10µM*	x	13µM*	-46%	9%
Cc1ccc2[nH]c(O)c(N=NC(=O)C3CC3c3ccccc3)c2c1Br (configuration not stated)	0%	21µM*	7	23µM*	-18%	3%
COc1ccc(/C=N/NC(=O)c2cccc([N+](=O)[O-])c2)c2ccccc12	-6%	u	37	u	-18%	x
C/C(=N\NC(=O)c1ccc(C)cc1)c1c(C)[nH]n(-c2ccccc2)c1=O	u	4.6µM*	130	4.1µM*	-51%	5%
Cc1ccc2c(c1)C(c1ccccc1)N(C(=O)c1ccc(Br)o1)CC(=O)N2 (configuration not stated)	-10%	21µM*	-11	21µM*	-19%	8%
O=C(NCc1cccnc1)c1ccc(Cn2cc(C(F)(F)F)ccc2=O)cc1	0%	-8%	19	-11%	-2%	6%
CC(=O)N1CCC(C(=O)N2c3ccccc3N=C(c3ccc4c(c3)OCO4)C2C(=O)NCc2ccccc2)CC1 (configuration not stated)	x	-21%	u	-24%	x	x
